High-throughput results (PubChem BioAssay)
GDH-TPI counter-1 = counter-screen for M. tuberculosis FBA inhibitors: GDH-TPI coupled enzymes; GDH-TPI coupled enzyme counterscreen, NADH absorbance; inhibition, % at 4.8 µM; actives 1.2% (n = 360,000); AID 588335; in the data active means inhibition above about 30%;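 further: 0% = DMSO wells and 100% = wells lacking the enzyme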
FBA Mtb inh = inhibits M. tuberculosis FBA enzyme. AID 588726. inhibition, % at 1 µM. purified M. tuberculosis FBA, fluorescence read-out. P9WQA3. actives 2.3% (n = 360,000);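 further: 0% = vehicle and 100% = reference inhibitor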
CCHFV vOTU inh = CCHFV vOTU protease inhibition | Pep-AMC fluorescence | inhibition, % at 11.5 µM | actives 0.55% (n = 370,000); in the data active means inhibition above about 30%; further: 0% = vehicle wells with enzyme and 100% = no enzyme wells
RecA intein inh = blocks M. tuberculosis RecA intein splicing; P9WHJ3; inhibition, % (concentration not given with the values); actives 0.75% (n = 290,000); cell-free RecA intein splicing, fluorescence; in the data active means inhibition above about 30%;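 further: 0% = vehicle wells and 100% = reference inhibitor control wells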
Target sequence (P9WHJ3 whole entry, looked up): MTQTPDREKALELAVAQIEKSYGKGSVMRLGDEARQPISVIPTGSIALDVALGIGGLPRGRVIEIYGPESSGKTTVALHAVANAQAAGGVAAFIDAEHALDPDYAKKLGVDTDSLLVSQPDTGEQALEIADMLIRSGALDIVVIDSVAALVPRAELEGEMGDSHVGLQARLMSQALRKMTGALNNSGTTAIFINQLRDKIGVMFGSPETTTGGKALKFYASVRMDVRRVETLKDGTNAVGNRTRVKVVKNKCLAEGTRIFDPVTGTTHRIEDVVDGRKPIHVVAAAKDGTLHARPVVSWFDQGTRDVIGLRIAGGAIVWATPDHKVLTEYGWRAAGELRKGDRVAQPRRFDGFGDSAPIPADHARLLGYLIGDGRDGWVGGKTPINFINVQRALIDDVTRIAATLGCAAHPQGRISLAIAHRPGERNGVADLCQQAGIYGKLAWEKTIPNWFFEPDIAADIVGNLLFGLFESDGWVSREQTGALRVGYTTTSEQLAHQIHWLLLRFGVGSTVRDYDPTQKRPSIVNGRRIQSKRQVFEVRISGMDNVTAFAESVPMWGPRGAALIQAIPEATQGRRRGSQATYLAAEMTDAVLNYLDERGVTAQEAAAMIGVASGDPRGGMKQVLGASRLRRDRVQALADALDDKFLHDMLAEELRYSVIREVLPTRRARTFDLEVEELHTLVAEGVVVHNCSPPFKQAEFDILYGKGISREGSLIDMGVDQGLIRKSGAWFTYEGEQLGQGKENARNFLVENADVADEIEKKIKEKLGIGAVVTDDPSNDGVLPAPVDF
Mtb FBA inh conf = confirmation of M. tuberculosis fructose-bisphosphate aldolase inhibitors; inhibition, % at 1 µM; purified M. tuberculosis FBA, fluorescence read-out; actives 78% (n = 5,600); AID 651616; shares compounds with FBA Mtb inh;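 further: 0% = vehicle wells and 100% = reference inhibitor wells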
GDH-TPI counter-2 = inhibits GDH-TPI coupling enzymes, flagging Mtb FBA hits; actives 81% (n = 5,600); inhibition, % at 1 µM; shares compounds with FBA Mtb inh; GDH-TPI coupled enzyme counterscreen, fluorescence; in the data active means inhibition above about 10%
GDH-TPI DR = inhibits GDH-TPI coupling enzymes in dose response; shares compounds with FBA Mtb inh; GDH-TPI coupled enzyme assay, fluorescence, artifact counterscreen; IC50, µM; actives 79% (n = 170); call rule not given here
An asterisk follows results filed as active. Shown are actives, neighbours in structure and some others; about 4.2% of the full set was active somewhere. Unless noted, no stated cut-off is given here; in the data, active means inhibition above about 27%; inactive means the rest.

`Cc1ccccc1-c1nc(C#N)c(N2CCC(C)CC2)o1` gave GDH-TPI counter-1 12, FBA Mtb inh 48*, CCHFV vOTU inh 5, RecA intein inh 15, Mtb FBA inh conf 51* and GDH-TPI counter-2 46*.
`CC1(C(=O)NS(=O)(=O)c2cccc(Cl)c2)CCN1C(=O)CCc1ccccc1` (stereo not given) gave GDH-TPI counter-1 -5, FBA Mtb inh 4 and CCHFV vOTU inh 4.
For COc1ccc(-c2cn3nc(SCC(=O)NC4CCCCC4)ccc3n2)cc1 the results were GDH-TPI counter-1 10, FBA Mtb inh 28*, CCHFV vOTU inh -8, RecA intein inh -9, Mtb FBA inh conf 74* and GDH-TPI counter-2 41*.
Screening CCOC(=O)CSc1ccc(C(=O)NCCCN2CCOCC2)cc1[N+](=O)[O-] returned GDH-TPI counter-1 10, FBA Mtb inh 0, CCHFV vOTU inh -4 and RecA intein inh -2.
CCOc1ccc(Nc2oc(-c3ccc(Cl)cc3)nc2C#N)cc1 was read as GDH-TPI counter-1 9, FBA Mtb inh 2, CCHFV vOTU inh -2 and RecA intein inh -2.
O=c1oc(Nc2cccc(Cl)c2)nc2ccccc12 was read as GDH-TPI counter-1 -6, FBA Mtb inh 48*, CCHFV vOTU inh 10, RecA intein inh 0, Mtb FBA inh conf 34* and GDH-TPI counter-2 18*.
For CNC(=S)N/N=C/c1ccc(-c2ccc(Cl)c([N+](=O)[O-])c2)o1 the results were GDH-TPI counter-1 23, FBA Mtb inh -3, CCHFV vOTU inh 6 and RecA intein inh 1.
CCc1cc(=O)oc2cc(C)cc(OC(C)C(=O)NCc3ccccn3)c12 (stereo not given) was read as GDH-TPI counter-1 -2, FBA Mtb inh 50*, CCHFV vOTU inh -7, RecA intein inh 0, Mtb FBA inh conf 66* and GDH-TPI counter-2 48*.
For Cc1ccc(C(=O)OCC(=O)NC2CCCCCC2)c(C)c1 the results were GDH-TPI counter-1 5, FBA Mtb inh 4 and CCHFV vOTU inh -5.
For CCC(C)(C)n1nnnc1CN(Cc1ccco1)Cc1cc2cc3c(cc2[nH]c1=O)OCO3 the results were GDH-TPI counter-1 14, FBA Mtb inh 35*, RecA intein inh -10, Mtb FBA inh conf 90* and GDH-TPI counter-2 97*.
`O=C(COc1ccc2ccc(=O)oc2c1)NCCN1CCOCC1` gave GDH-TPI counter-1 25, FBA Mtb inh 27*, CCHFV vOTU inh -1, Mtb FBA inh conf 123* and GDH-TPI counter-2 95*.
COc1ccc(-c2cc(=O)oc3cc(OC(=O)C4CCCCC4)c(Cl)cc23)cc1 was read as GDH-TPI counter-1 8, FBA Mtb inh 45*, CCHFV vOTU inh -15, RecA intein inh -192, Mtb FBA inh conf 46* and GDH-TPI counter-2 42*.
Cc1c(-c2ccccc2)n(O)c(-c2ccc(N(C)C)cc2)[n+]1[O-] was read as GDH-TPI counter-1 15, FBA Mtb inh 57*, CCHFV vOTU inh -38, Mtb FBA inh conf 126* and GDH-TPI counter-2 109*.
Screening O=C(O)c1cc(N2CCCC2)ccn1 returned GDH-TPI counter-1 9, FBA Mtb inh 3 and CCHFV vOTU inh -6.
`COCCNc1nc(Oc2cccc3ccccc23)c2sccc2n1` gave GDH-TPI counter-1 4, FBA Mtb inh 0 and CCHFV vOTU inh 2.
For Cc1ccc(Cn2nc(C)c(C(=O)NCC(c3cccs3)N3CCOCC3)c2Cl)cc1 (stereo not given) the results were GDH-TPI counter-1 7, FBA Mtb inh 1, CCHFV vOTU inh 7 and RecA intein inh -4.
Cn1c(=O)cc(OCCCC(=O)N2CCC3(CC2)OCCO3)c2ccccc21 was read as GDH-TPI counter-1 -5, FBA Mtb inh 1 and CCHFV vOTU inh -11.
Cc1ccc(N2N=C(c3ccc(F)cc3)CC2c2ccco2)cc1 (stereo not given) was read as GDH-TPI counter-1 10, FBA Mtb inh 62*, CCHFV vOTU inh -13, RecA intein inh -4, Mtb FBA inh conf 112* and GDH-TPI counter-2 96*.
For Cc1cc(OC(C)C(=O)NCC2CCC(C(=O)O)CC2)c2c(C)c(C)c(=O)oc2c1 (stereo not given) the results were GDH-TPI counter-1 10, FBA Mtb inh 9, CCHFV vOTU inh -10 and RecA intein inh -1.
Screening C=CCn1cc(-c2ccccc2)cc(C#N)c1=O returned GDH-TPI counter-1 3, FBA Mtb inh 73*, CCHFV vOTU inh -74, RecA intein inh 4, Mtb FBA inh conf -4 and GDH-TPI counter-2 -3.
For CCOC(=O)c1[nH]c2cc3c(cc2c1NC(=O)CN1CCC2(CC1)OCCO2)OCO3 the results were GDH-TPI counter-1 28, FBA Mtb inh 106*, CCHFV vOTU inh -88, RecA intein inh -3, Mtb FBA inh conf 6 and GDH-TPI counter-2 8.
`CCc1cc2c(=O)c(-c3nc4ccccc4[nH]3)coc2c(CN2CCCCC2C)c1O` (stereo not given) gave GDH-TPI counter-1 20, FBA Mtb inh -4, CCHFV vOTU inh 14 and RecA intein inh -2.
CC(C)Cn1c(N)c(C(=O)NCCN2CCOCC2)c2nc3ccccc3nc21 was read as GDH-TPI counter-1 22, FBA Mtb inh 110*, CCHFV vOTU inh -60, RecA intein inh -371, Mtb FBA inh conf 77* and GDH-TPI counter-2 73*.
For COC(=O)c1ccc2nc(Nc3nc4ccc(F)cc4s3)sc2c1 the results were GDH-TPI counter-1 8, FBA Mtb inh 38*, CCHFV vOTU inh -5, RecA intein inh -11, Mtb FBA inh conf 131* and GDH-TPI counter-2 122*.
Screening Cc1cc(=O)oc2cc(OCc3ccc(C(=O)N4CCN(c5ccccc5)CC4)cc3)ccc12 returned GDH-TPI counter-1 6, FBA Mtb inh 44*, CCHFV vOTU inh -33, RecA intein inh 2, Mtb FBA inh conf 121* and GDH-TPI counter-2 89*.
`c1ccc(CCCc2nc(-c3cccnc3)no2)cc1` gave GDH-TPI counter-1 -3, FBA Mtb inh 77*, CCHFV vOTU inh 1, RecA intein inh 1, Mtb FBA inh conf 52* and GDH-TPI counter-2 37*.
Cc1cc(C(=O)COC(=O)c2ccccc2NCCO)c(C)n1CC1CCCO1 (stereo not given) was read as GDH-TPI counter-1 16, FBA Mtb inh 29*, CCHFV vOTU inh -11, RecA intein inh 2, Mtb FBA inh conf active and GDH-TPI counter-2 active.
CCOC(=O)C(=O)C1=CN(Cc2ccccc2)C=C(C#N)C1 was read as GDH-TPI counter-1 16, FBA Mtb inh 29*, CCHFV vOTU inh 1, RecA intein inh -4, Mtb FBA inh conf 98* and GDH-TPI counter-2 70*.
`CC(C)CCNC(=O)COc1ccc2c(c1)C(=O)CC(C)(C)O2` gave GDH-TPI counter-1 12, FBA Mtb inh 50*, CCHFV vOTU inh -97, RecA intein inh -6, Mtb FBA inh conf active and GDH-TPI counter-2 active.
For CC(C)c1ccc(-c2nn(-c3ccccc3)cc2C(=O)NCC2CCCO2)cc1 (stereo not given) the results were GDH-TPI counter-1 -5, FBA Mtb inh 1, CCHFV vOTU inh 23 and RecA intein inh 1.
